From the supplement of paper PMC11732987, “Enantioselective OTUD7B fragment discovery through chemoproteomics screening and high-throughput optimisation” (Communications Chemistry, 2025)

Legend:
Assay in all cases: log2 ratio of Biotin-Ahx-Ub-VS probe labelling (fragment/DMSO); higher = less target engagement (more negative = stronger competition), active = hit call of the paper (q ≤ 0.05, log2 ratio ≤ -1)
Settings in all cases: compound concentration: 200 uM; treatment time: 3 h
[1] = molecular target: USP16 (UniProt Q9Y5T5)
In short: (§1)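 Global-median-normalised Spectronaut label-free quantities were compared by unpaired t-test, and values are average log2 ratios of fragment over vehicle. Only proteins with ≥2 unique peptides were used. HEK293T lysate (495 µg per sample) was treated in triplicate with fragment at 200 µM or vehicle for 3 h and then with Biotin-Ahx-Ub-VS at 0.5 µM final for 1 h. Labelled DUBs were then NeutrAvidin-enriched, digested with LysC and trypsin, and run by diaPASEF LC-MS/MS.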

[2] = molecular target: T1, USP19 (UniProt O94966)
T1 sequence (whole entry): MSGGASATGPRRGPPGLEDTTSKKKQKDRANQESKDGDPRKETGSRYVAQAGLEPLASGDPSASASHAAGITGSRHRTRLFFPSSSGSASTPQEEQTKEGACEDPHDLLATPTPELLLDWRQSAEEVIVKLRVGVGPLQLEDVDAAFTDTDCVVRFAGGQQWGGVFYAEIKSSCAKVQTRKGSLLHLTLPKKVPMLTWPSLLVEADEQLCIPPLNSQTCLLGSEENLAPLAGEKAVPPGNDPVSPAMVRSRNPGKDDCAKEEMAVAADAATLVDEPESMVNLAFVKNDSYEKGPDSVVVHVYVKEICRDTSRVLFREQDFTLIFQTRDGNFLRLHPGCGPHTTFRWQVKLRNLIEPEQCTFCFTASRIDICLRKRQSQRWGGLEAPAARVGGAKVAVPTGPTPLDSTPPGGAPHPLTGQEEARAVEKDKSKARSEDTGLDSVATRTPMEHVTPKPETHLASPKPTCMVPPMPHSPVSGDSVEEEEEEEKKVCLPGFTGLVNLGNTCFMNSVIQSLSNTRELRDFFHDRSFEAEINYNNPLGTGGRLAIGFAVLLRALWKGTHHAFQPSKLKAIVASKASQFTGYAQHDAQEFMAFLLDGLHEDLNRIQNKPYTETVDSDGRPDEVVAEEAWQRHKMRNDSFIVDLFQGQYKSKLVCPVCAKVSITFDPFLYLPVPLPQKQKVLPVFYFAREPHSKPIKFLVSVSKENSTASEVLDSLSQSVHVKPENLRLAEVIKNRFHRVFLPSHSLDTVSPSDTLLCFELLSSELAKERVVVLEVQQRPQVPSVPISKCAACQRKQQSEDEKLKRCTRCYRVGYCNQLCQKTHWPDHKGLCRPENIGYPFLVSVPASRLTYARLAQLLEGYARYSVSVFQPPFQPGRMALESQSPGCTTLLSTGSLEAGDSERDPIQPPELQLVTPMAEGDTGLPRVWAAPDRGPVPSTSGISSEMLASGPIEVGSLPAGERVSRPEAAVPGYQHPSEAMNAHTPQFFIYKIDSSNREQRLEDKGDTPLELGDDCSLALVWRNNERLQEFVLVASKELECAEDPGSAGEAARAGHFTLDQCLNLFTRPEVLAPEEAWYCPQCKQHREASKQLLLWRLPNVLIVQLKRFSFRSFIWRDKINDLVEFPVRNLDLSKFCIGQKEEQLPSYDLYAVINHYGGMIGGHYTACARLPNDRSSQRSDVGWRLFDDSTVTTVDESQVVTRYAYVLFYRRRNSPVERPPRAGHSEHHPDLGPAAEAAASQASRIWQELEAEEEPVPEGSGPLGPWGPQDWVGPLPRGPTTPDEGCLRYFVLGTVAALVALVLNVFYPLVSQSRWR
In short: as §1

[3] = molecular target: USP24 (UniProt Q9UPU5)
In short: as §1

[4] = molecular target: T2, USP25 (UniProt Q9UHP3)
T2 sequence (whole entry): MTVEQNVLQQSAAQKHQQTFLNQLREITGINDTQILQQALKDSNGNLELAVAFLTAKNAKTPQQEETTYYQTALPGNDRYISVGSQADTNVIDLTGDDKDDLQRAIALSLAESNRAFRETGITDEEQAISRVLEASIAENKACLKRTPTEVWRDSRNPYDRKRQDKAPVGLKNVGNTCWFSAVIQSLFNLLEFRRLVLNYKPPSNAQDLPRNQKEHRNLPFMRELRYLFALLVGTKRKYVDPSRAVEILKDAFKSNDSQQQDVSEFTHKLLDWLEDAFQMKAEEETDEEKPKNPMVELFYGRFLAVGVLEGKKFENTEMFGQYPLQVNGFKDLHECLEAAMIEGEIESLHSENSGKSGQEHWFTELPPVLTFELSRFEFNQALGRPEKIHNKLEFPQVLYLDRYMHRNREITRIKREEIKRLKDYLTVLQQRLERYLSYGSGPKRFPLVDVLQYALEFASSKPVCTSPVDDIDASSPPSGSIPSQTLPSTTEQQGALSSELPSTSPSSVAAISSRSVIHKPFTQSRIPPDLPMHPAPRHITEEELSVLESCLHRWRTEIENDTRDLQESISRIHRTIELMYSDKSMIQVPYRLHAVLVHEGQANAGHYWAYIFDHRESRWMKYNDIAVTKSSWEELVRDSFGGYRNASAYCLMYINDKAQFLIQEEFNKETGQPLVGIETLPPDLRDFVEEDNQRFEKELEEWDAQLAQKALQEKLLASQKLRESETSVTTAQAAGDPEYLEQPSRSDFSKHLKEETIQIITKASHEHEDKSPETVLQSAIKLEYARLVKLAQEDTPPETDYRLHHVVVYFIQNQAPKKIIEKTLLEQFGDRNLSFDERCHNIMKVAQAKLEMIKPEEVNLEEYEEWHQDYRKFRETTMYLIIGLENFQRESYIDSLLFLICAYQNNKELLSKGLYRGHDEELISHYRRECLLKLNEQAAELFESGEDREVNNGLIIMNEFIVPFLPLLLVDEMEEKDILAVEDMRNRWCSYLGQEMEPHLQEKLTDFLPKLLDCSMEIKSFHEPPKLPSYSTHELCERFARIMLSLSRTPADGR
In short: as §1

[5] = molecular target: T3, USP28 (UniProt Q96RU2)
T3 sequence (whole entry): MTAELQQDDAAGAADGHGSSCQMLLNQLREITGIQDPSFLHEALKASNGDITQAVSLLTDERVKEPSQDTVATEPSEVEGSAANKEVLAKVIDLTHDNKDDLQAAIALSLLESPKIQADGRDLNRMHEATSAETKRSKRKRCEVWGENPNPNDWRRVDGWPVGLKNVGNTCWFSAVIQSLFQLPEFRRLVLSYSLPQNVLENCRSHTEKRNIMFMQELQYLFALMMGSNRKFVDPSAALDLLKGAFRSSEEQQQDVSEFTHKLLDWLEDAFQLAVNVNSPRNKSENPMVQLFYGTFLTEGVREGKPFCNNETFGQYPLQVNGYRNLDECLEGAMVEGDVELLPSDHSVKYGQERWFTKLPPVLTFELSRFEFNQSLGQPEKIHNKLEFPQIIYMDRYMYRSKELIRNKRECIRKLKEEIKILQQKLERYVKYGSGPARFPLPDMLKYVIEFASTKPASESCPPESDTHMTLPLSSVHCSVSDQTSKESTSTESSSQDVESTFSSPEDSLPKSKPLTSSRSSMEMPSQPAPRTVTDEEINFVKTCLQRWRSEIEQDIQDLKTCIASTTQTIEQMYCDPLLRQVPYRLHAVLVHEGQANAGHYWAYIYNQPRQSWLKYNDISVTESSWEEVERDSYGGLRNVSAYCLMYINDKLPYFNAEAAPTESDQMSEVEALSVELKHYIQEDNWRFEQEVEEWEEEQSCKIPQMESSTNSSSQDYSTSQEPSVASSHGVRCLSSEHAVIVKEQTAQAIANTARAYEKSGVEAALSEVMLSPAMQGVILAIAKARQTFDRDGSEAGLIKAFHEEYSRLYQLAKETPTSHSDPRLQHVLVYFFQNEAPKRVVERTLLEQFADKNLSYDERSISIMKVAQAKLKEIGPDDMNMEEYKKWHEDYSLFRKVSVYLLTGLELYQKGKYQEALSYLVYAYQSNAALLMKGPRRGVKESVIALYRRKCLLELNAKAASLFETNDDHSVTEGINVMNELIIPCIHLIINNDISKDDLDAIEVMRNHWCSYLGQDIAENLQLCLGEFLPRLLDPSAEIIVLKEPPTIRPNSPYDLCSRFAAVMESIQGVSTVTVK
In short: as §1

Measured: log2 ratio of Biotin-Ahx-Ub-VS probe labelling

Sequence of USP24 (Q9UPU5 whole entry): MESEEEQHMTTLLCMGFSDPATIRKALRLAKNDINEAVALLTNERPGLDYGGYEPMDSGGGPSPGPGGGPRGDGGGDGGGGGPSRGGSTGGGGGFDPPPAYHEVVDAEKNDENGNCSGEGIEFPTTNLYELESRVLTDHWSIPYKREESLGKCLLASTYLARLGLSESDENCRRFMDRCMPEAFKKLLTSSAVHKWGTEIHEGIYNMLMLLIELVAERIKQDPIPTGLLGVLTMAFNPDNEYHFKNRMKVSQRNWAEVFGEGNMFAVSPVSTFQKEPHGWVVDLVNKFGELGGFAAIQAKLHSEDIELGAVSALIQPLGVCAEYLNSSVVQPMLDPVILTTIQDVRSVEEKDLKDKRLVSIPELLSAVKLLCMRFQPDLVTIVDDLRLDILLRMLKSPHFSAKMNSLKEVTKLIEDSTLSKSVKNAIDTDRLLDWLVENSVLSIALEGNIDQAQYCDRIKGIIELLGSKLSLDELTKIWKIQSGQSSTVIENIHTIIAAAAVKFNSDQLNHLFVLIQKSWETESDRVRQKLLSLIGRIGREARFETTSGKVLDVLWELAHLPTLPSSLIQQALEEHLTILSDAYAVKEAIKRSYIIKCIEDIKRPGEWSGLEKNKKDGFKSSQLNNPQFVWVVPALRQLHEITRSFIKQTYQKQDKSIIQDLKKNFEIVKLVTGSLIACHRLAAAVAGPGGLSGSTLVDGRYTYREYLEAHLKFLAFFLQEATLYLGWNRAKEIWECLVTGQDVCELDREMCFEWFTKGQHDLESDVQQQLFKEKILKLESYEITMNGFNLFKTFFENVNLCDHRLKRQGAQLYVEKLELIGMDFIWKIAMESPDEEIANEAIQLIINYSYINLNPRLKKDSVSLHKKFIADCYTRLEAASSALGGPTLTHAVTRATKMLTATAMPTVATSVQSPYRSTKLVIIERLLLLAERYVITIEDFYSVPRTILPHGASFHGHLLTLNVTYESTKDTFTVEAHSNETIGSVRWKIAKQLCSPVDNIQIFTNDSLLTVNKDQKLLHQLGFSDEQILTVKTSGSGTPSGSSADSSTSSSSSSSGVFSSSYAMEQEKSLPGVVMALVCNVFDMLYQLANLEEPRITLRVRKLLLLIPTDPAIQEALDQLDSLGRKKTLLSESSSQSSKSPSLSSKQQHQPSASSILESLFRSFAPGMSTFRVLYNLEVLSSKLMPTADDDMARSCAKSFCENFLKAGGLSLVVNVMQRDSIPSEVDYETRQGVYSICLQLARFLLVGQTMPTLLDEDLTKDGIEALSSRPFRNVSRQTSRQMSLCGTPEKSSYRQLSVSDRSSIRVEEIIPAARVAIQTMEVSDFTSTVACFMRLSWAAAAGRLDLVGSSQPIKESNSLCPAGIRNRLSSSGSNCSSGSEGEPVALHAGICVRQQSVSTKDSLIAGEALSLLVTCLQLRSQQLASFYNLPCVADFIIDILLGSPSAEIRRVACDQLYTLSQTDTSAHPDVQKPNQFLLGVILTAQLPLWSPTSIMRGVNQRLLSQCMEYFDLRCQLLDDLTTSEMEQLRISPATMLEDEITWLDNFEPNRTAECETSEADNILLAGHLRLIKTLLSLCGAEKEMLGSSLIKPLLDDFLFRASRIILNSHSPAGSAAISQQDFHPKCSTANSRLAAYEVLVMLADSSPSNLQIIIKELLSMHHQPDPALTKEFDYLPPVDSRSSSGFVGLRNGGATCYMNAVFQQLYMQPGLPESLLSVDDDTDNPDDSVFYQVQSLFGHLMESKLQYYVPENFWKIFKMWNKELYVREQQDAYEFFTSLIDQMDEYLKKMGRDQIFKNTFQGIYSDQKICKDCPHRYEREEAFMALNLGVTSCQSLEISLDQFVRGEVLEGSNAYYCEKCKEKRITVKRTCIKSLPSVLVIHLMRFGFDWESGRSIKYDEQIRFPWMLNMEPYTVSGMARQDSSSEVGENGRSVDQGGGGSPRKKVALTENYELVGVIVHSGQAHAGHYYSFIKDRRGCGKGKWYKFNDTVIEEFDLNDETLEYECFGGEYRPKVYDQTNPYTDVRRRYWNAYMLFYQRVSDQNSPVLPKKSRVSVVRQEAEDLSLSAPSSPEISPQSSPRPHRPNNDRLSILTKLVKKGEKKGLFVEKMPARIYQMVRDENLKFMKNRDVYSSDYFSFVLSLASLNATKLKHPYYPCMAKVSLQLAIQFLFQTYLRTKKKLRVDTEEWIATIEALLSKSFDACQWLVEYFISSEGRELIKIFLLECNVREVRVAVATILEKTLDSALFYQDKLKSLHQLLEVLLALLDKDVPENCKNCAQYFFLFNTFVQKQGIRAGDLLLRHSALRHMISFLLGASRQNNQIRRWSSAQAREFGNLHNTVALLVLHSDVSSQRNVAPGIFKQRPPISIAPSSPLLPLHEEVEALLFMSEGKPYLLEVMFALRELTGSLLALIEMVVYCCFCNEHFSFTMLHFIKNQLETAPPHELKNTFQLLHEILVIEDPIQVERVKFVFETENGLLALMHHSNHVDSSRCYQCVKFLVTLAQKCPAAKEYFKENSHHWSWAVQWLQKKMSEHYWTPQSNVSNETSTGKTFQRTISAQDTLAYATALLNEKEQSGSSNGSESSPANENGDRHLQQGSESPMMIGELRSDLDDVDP
Sequence of USP16 (Q9Y5T5 whole entry, looked up, the tested form may be a part): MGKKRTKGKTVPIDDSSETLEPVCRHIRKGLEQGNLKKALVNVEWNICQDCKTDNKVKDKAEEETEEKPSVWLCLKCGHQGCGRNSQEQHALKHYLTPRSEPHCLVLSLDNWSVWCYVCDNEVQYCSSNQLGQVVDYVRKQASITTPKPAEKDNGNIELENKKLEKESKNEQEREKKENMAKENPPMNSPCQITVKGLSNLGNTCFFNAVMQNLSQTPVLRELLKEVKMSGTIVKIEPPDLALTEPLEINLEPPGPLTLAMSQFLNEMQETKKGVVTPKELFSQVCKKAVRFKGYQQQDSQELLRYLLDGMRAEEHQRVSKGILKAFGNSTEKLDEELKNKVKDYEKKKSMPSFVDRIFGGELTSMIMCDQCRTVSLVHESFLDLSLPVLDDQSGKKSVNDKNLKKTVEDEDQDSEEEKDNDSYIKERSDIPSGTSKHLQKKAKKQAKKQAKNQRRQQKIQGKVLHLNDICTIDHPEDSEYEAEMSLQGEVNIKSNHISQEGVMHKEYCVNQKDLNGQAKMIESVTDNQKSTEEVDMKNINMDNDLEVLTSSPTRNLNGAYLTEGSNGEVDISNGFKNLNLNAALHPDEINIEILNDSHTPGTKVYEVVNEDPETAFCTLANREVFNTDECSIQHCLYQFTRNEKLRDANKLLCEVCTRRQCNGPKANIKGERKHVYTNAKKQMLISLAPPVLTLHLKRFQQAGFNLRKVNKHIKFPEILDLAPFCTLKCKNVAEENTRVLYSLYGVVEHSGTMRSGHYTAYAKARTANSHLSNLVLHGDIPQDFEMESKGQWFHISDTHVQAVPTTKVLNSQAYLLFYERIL

O=C(CCl)N1CCCCCC1c1ncon1 (stereo not given)
inactive: [1] -0.0478 | [2] -0.0696 | [3] -0.257 | [4] -0.435 | [5] -0.35
